In article PMC7862700, “An all-to-all approach to the identification of sequence-specific readers for epigenetic DNA modifications on cytosine”:

Experiments:
Assay in all cases: DAPPL (digital affinity profiling via proximity ligation, sequencing); 10 mM Tris-HCl pH 7.5, 50 mM NaCl, 1 mM DTT, 4% glycerol, room temperature, 30 min; GST-TFs on glutathione beads, 16-mer random dsDNA library, 0.1% formaldehyde crosslink after washing; high values mean tight binding
Conditions in all cases: protein: recombinant; tags: N-terminal GST; dsDNA, one strand shown
[1] = molecular target: T1, FEV (Homo sapiens, UniProt Q99581 1-238)
T1 sequence: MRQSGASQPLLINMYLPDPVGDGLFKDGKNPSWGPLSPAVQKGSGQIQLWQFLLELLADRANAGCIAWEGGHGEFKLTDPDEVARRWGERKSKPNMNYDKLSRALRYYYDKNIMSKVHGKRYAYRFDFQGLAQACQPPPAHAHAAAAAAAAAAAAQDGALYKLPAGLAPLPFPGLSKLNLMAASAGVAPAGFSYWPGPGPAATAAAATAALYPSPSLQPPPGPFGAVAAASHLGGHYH
Method in brief: (§1)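 Yeast served to express human transcription factors as GST fusions, which were then captured on glutathione beads and labelled with DNA barcodes. Pooled with a tag-only sample, they were incubated with 200 nmole of a 16-mer random double-stranded DNA library for 30 min at room temperature in Tris/NaCl/DTT/glycerol buffer, washed, crosslinked with 0.1% formaldehyde, ligated by proximity, amplified by PCR and sequenced. Dividing each hexamer's read frequency for a factor by its frequency for the tag-only sample gives the binding signal.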

[2] = molecular target: ETV5 (Homo sapiens, UniProt P41161 1-510)
ETV5, sequence (P41161 whole entry): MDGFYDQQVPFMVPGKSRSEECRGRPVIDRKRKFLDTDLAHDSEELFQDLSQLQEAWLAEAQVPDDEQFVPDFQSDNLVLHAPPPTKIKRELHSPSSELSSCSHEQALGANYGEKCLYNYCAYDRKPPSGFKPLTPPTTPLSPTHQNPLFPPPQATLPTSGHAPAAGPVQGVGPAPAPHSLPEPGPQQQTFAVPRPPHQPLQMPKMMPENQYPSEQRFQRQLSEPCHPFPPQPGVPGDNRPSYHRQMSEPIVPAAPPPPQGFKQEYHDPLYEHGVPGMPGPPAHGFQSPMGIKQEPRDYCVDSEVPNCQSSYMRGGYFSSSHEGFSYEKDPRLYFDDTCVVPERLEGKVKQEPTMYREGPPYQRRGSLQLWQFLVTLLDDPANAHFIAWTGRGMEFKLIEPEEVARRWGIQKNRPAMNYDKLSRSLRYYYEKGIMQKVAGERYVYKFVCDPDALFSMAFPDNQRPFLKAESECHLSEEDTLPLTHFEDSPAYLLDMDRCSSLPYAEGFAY
Method in brief: as §1

[3] = molecular target: T2, SPIC (Homo sapiens, UniProt Q8N5J4 1-248)
T2 sequence: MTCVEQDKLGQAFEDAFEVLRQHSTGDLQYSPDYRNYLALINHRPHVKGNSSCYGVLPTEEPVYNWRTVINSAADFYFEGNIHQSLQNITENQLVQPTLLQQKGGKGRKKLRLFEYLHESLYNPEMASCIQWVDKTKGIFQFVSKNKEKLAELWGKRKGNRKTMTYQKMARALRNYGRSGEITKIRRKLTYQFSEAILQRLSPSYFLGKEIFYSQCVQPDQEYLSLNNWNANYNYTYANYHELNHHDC
Method in brief: as §1

[4] = molecular target: ELF4 (Homo sapiens, UniProt Q99607 1-663)
ELF4, sequence (Q99607 whole entry): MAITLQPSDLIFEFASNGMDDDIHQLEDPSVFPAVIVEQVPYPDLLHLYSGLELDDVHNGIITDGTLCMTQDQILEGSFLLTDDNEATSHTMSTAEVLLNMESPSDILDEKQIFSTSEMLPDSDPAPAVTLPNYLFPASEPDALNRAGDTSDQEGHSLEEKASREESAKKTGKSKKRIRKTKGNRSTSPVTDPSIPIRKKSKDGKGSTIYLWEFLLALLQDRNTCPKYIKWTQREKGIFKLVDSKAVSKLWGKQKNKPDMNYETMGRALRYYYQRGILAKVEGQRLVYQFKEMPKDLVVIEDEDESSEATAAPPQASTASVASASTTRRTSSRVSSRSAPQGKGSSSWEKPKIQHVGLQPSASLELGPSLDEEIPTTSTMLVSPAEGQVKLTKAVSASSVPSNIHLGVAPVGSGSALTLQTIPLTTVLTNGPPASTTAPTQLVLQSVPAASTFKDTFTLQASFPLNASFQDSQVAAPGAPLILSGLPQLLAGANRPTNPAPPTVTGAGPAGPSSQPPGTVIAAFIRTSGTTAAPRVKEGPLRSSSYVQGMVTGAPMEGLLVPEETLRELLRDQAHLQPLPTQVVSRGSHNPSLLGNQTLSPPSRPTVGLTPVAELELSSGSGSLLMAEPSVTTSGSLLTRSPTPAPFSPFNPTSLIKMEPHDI
Method in brief: as §1

[5] = molecular target: T3, ELK4 (Homo sapiens, UniProt P28324-2 1-405)
T3 sequence: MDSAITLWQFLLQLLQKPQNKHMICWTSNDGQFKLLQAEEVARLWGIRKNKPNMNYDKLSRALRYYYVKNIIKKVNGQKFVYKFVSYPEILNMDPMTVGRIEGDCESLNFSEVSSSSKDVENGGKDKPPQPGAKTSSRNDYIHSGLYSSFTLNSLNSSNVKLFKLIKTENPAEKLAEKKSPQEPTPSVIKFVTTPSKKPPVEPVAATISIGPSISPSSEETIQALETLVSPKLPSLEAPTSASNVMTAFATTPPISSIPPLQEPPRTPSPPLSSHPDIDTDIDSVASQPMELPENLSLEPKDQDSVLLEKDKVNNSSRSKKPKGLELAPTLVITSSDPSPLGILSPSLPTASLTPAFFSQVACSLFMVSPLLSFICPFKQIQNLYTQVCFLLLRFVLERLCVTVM
Method in brief: as §1

[6] = molecular target: T4, ETV2 (Homo sapiens, UniProt O00321 1-342)
T4 sequence: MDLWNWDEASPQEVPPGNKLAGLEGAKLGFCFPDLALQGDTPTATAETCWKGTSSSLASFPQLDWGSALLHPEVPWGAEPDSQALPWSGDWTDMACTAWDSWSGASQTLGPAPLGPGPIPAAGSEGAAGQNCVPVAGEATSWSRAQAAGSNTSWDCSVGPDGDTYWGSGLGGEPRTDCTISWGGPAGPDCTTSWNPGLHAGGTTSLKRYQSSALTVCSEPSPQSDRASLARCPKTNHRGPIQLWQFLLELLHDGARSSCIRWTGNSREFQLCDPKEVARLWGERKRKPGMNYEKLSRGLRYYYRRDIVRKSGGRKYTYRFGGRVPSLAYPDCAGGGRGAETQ
Method in brief: as §1

[7] = molecular target: T5, ELF3 (Homo sapiens, UniProt P78545 1-371)
T5 sequence: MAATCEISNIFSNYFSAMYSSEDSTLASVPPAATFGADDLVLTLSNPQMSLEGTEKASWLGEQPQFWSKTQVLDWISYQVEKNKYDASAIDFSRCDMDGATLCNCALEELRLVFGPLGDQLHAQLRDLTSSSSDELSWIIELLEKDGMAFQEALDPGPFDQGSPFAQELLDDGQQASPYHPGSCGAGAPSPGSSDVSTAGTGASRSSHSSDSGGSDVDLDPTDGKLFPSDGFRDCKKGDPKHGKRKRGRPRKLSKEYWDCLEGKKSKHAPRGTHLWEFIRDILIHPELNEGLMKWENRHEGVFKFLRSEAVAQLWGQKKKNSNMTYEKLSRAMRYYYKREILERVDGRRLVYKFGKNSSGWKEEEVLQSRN
Method in brief: as §1

[8] = molecular target: ETV1 (Homo sapiens, UniProt P50549 1-477)
ETV1, sequence (P50549 whole entry): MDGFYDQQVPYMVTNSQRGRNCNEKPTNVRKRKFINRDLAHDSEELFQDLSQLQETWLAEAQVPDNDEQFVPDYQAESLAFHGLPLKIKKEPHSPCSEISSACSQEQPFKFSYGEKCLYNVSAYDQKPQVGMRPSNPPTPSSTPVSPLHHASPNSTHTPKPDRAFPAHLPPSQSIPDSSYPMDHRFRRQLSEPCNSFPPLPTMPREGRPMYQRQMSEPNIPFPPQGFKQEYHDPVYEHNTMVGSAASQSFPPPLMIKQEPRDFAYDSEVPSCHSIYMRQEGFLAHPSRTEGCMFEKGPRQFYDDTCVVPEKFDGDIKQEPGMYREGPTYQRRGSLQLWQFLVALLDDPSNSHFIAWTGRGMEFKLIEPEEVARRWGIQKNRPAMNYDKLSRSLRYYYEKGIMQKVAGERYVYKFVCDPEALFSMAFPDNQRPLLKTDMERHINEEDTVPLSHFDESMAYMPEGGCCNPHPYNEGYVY
Method in brief: as §1

[9] = molecular target: T6, ERF (Homo sapiens, UniProt P50548 1-548)
T6 sequence: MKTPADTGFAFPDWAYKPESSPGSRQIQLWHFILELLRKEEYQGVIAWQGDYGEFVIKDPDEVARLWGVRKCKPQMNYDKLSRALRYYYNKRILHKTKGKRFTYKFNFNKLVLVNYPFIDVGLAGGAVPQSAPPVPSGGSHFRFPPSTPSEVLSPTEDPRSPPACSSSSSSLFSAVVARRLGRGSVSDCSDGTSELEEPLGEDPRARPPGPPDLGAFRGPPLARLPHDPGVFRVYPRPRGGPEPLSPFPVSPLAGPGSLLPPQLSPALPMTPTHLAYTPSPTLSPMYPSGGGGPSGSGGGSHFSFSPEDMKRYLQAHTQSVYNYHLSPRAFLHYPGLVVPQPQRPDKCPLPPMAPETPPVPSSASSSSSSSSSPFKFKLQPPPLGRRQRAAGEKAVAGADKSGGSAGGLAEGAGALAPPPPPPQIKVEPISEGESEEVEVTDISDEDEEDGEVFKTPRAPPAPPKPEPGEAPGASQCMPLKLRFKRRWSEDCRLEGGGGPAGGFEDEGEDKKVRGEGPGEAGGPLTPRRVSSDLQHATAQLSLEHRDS
Method in brief: as §1

[10] = molecular target: T7, ETV3L (Homo sapiens, UniProt Q6ZN32 1-361)
T7 sequence: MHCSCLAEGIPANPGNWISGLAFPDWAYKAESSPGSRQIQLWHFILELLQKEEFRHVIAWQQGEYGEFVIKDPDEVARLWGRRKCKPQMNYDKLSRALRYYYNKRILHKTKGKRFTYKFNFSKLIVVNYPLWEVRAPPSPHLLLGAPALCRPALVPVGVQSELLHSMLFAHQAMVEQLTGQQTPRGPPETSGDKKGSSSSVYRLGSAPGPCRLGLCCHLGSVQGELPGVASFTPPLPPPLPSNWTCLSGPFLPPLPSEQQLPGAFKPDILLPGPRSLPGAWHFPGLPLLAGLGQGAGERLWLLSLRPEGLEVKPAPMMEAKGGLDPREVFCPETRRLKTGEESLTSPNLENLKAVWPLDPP
Method in brief: as §1

[11] = molecular target: T8, ETS2 (Homo sapiens, UniProt P15036 1-469)
T8 sequence: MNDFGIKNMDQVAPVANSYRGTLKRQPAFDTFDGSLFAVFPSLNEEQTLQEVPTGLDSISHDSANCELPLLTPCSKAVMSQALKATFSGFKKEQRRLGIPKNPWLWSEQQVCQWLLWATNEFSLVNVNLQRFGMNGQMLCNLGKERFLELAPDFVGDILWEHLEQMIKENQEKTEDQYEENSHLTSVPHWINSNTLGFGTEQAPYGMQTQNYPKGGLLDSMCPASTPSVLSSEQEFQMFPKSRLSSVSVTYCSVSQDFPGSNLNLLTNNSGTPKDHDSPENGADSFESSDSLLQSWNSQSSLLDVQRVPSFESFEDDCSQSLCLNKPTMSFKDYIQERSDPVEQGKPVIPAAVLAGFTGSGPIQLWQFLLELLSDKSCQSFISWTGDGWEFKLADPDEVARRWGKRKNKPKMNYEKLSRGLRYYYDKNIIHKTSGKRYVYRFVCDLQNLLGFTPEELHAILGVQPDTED
Method in brief: as §1

[12] = molecular target: T9, SPDEF (Homo sapiens, UniProt O95238 1-335)
T9 sequence: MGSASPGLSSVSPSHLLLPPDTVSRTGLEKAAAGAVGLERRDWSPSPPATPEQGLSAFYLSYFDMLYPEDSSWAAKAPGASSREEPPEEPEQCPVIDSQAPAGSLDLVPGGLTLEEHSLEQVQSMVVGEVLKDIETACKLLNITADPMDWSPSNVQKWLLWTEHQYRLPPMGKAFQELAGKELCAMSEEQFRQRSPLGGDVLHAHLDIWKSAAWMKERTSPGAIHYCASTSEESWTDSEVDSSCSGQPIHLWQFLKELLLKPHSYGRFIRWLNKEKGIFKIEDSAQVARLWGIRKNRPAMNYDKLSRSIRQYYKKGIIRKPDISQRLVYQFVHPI
Method in brief: as §1

[13] = molecular target: T10, ETV7 (Homo sapiens, UniProt Q9Y603 1-341)
T10 sequence: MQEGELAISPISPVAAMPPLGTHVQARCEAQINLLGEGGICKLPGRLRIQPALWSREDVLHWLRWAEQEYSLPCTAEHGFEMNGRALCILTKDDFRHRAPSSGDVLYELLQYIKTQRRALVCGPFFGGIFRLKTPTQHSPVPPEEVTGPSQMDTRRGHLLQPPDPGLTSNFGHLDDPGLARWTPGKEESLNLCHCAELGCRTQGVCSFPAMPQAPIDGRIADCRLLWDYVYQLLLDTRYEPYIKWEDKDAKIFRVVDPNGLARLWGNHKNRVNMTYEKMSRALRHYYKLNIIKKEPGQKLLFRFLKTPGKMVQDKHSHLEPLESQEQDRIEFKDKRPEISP
Method in brief: as §1

[14] = molecular target: T11, ELF5 (Homo sapiens, UniProt Q9UKW6-2 1-255)
T11 sequence: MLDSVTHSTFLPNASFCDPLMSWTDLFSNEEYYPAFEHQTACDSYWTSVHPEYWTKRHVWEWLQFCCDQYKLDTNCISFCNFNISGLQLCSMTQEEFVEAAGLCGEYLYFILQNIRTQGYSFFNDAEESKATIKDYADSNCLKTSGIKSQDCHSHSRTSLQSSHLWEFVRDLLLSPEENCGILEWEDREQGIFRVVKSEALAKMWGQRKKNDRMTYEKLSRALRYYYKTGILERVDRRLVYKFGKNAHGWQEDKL
Method in brief: as §1

[15] = molecular target: T12, ETV3 (Homo sapiens, UniProt P41162-2 1-143)
T12 sequence: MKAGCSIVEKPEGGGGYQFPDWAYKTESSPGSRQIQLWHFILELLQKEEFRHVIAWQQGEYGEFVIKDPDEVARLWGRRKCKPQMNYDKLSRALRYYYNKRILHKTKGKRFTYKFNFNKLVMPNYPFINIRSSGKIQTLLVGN
Method in brief: as §1

[16] = molecular target: ETV6 (Homo sapiens, UniProt P41212 1-452)
ETV6, sequence (P41212 whole entry): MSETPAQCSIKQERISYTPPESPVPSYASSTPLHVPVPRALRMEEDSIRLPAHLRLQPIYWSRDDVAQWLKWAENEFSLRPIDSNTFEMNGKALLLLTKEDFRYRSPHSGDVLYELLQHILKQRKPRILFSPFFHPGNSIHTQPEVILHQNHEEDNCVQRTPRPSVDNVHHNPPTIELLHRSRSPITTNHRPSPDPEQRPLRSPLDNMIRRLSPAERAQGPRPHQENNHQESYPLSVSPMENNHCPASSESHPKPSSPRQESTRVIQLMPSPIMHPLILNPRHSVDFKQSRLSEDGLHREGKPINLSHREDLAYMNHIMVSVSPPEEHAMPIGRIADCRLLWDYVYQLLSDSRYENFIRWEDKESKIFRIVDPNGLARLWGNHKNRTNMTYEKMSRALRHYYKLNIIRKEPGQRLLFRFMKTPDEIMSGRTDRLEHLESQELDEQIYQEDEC
Method in brief: as §1

Sequence | binding signal [1] | binding signal [2] | binding signal [3] | binding signal [4] | binding signal [5] | binding signal [6] | binding signal [7] | binding signal [8] | binding signal [9] | binding signal [10] | binding signal [11] | binding signal [12] | binding signal [13] | binding signal [14] | binding signal [15] | binding signal [16]
AACCGG | 2.35 fold enrichment (6-mer frequency, TF over GST control) | 1.53 fold enrichment (6-mer frequency, TF over GST control) | 1.4 fold enrichment (6-mer frequency, TF over GST control) | 1.31 fold enrichment (6-mer frequency, TF over GST control) | 1.26 fold enrichment (6-mer frequency, TF over GST control) | 1.45 fold enrichment (6-mer frequency, TF over GST control) | 1.36 fold enrichment (6-mer frequency, TF over GST control) | 1.69 fold enrichment (6-mer frequency, TF over GST control) | 1.42 fold enrichment (6-mer frequency, TF over GST control) | 1.43 fold enrichment (6-mer frequency, TF over GST control) | 1.46 fold enrichment (6-mer frequency, TF over GST control) | 1.8 fold enrichment (6-mer frequency, TF over GST control) | 1.36 fold enrichment (6-mer frequency, TF over GST control) | 1.52 fold enrichment (6-mer frequency, TF over GST control) | 1.6 fold enrichment (6-mer frequency, TF over GST control) | 1.5 fold enrichment (6-mer frequency, TF over GST control)
CAAACC | 1.18 fold enrichment (6-mer frequency, TF over GST control) | 1.05 fold enrichment (6-mer frequency, TF over GST control) | 1.06 fold enrichment (6-mer frequency, TF over GST control) | 1.2 fold enrichment (6-mer frequency, TF over GST control) | 1.05 fold enrichment (6-mer frequency, TF over GST control) | 1.12 fold enrichment (6-mer frequency, TF over GST control) | 1.15 fold enrichment (6-mer frequency, TF over GST control) | 1.18 fold enrichment (6-mer frequency, TF over GST control) | 1.06 fold enrichment (6-mer frequency, TF over GST control) | 1.18 fold enrichment (6-mer frequency, TF over GST control) | 1.09 fold enrichment (6-mer frequency, TF over GST control) | 1.11 fold enrichment (6-mer frequency, TF over GST control) | 1.02 fold enrichment (6-mer frequency, TF over GST control) | 1.02 fold enrichment (6-mer frequency, TF over GST control) | 1.11 fold enrichment (6-mer frequency, TF over GST control) | 1.1 fold enrichment (6-mer frequency, TF over GST control)
CGCCCC | 1.21 fold enrichment (6-mer frequency, TF over GST control) | 1.23 fold enrichment (6-mer frequency, TF over GST control) | 1.24 fold enrichment (6-mer frequency, TF over GST control) | 1.28 fold enrichment (6-mer frequency, TF over GST control) | 1.06 fold enrichment (6-mer frequency, TF over GST control) | 1.02 fold enrichment (6-mer frequency, TF over GST control) | 1.09 fold enrichment (6-mer frequency, TF over GST control) | 1.25 fold enrichment (6-mer frequency, TF over GST control) | 1.28 fold enrichment (6-mer frequency, TF over GST control) | 1.31 fold enrichment (6-mer frequency, TF over GST control) | 1.05 fold enrichment (6-mer frequency, TF over GST control) | 1.18 fold enrichment (6-mer frequency, TF over GST control) | 1.2 fold enrichment (6-mer frequency, TF over GST control) | 1.1 fold enrichment (6-mer frequency, TF over GST control) | 1.16 fold enrichment (6-mer frequency, TF over GST control) | 1.19 fold enrichment (6-mer frequency, TF over GST control)
